Assay results from PubChem BioAssay AID1508602 (The Scripps Research Institute Molecular Screening Center, 2020).
Values joined by “and” are separate entries in the source; they are usually repeats but may differ in a detail not shown here. Equal values may be shown once. The whole screen tested about 650,000 compounds, of which about 6,800 (1%) were called active. Rule as the data show it: active = activation above about 4.9%; inactive = the rest. Only a selection was taken, and actives are over-represented in it overall. A structure can be active in one record and inactive in another.

What follows are molecules tested against G-protein coupled receptor 151 (Homo sapiens) (UniProt Q8TDV0) (assay: activates the human receptor GPR151, primary screen, cell-based, PathHunter beta-arrestin, luminescence (AID 1508602;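 also: 0% = median of compound wells and 100% = cells with positive control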)). Conditions: PathHunter beta-arrestin GPR151 cells, at 11.2 µM, stronger effect = higher value.
G-protein coupled receptor 151 (Homo sapiens), sequence (Q8TDV0 whole entry, looked up): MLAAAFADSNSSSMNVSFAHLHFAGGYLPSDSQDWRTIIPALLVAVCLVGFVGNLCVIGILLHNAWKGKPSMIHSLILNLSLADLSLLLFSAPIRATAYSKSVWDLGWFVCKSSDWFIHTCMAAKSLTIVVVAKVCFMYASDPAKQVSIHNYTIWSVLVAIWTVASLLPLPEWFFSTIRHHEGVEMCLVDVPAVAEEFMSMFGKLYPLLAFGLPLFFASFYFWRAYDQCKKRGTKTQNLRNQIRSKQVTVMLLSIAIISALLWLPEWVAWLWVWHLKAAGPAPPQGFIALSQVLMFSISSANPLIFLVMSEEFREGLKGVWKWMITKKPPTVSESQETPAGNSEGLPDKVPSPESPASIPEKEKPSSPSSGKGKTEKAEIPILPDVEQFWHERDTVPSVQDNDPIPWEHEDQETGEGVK

| SMILES | activation |
| --- | --- |
| O=C1CC(N2CCN(c3ccc(Cl)cc3)CC2)C(=O)N1c1ccc(Cl)c(Cl)c1 (centres undefined) | -0.621% (inactive) |
| O=C(Nc1ccccc1)c1cnc(N2CCC(N3CCOCC3)CC2)s1 | -1.62% (inactive) |
| Cc1ccccc1C(=O)NNC(=O)c1ccccc1F | -3.61% (inactive) |
| CCCc1cc(=O)[nH]c(SCC(=O)Nc2ccc(C(N)=O)cc2)n1 | -0.889% (inactive) |
| COc1ccc(CNC2CCN(c3cccc(NC(=O)c4cccnc4)c3)CC2)cc1 | -0.19% (inactive) |
| COC(=O)c1ccc(Nc2nc3c(s2)CCc2ccccc2-3)cc1 | 1.88% (inactive) |
| O=C(Nc1nc2ccccc2[nH]1)c1cc(Cl)ccc1Cl | -5.18% (inactive) |
| O=C(CC12CC3CC(CC(C3)C1)C2)Nc1ccc2c(c1)COC2=O | -1.36% (inactive) and 1.16% (inactive) |
| CC(=O)Nc1cccc(-c2csc(C)n2)c1 | -0.0322% (inactive) |
| COc1ccc2c(=O)c(C(=O)O)c[nH]c2c1 | -1.56% (inactive) |
| C=CCc1ccccc1OCCN1CCNCC1 | 5.95% (active) |
| CCCCOc1ccc(OC(=O)c2ccc(-c3ccc(CC)cn3)cc2)cc1 | 0.589% (inactive) |
| COc1cc([N+](=O)[O-])ccc1NC(=O)C1CCCC1 | 0.251% (inactive) |
| CSc1nc(N)nc2nc[nH]c12 | 16.2% (active) |
| Cc1nc(-c2cccc(NC(=O)C3CC(=O)c4ccccc43)c2)cs1 (centres undefined) | 7.17% (active) |
| CC(C)n1c(Nc2ccc3ncccc3c2)nc2c(NC3CC3)ncnc21 | 7.49% (active) |
| Cc1ccccc1Nc1nnc(SCC(=O)N(C)C)s1 | -2.99% (inactive) |
| COc1ccc(C(=O)CSc2nc3sc4c(c3c(=O)n2-c2ccc(Cl)cn2)CCCC4)c(F)c1 | 5.7% (active) |
| CCOC(=O)c1c(C)oc2c(Br)cc3oc(=O)c(C(=O)CC)cc3c12 | -0.749% (inactive) |
| COc1ccc(NC(=O)c2ccc(C(=O)Nc3ccc(OC)cc3)cc2)cc1 | -0.694% (inactive) |
| COc1ccc(NC(=S)NC(=O)c2ccc([N+](=O)[O-])cc2)c(OC)c1 | 3.1% (inactive) |
| Cc1ccc(C2=NC(c3ccc(F)cc3)NC(c3cc(Cl)ccc3O)C2)cc1 (centres undefined) | 1.41% (inactive) |
| COc1ccc(NC(=O)Cc2ccc(C)cc2)cc1 | -2.5% (inactive) |

| SMILES | activation |
| --- | --- |
| CCCCc1ccc(-c2nc(C=Nc3ccc(C(C)=O)cc3)c(O)o2)cc1 | -0.204% (inactive) |
| CN(C)c1cccc(Nc2cc(C(=O)Nc3ccc(N4CCOCC4)cc3)ccn2)c1 | 5.03% (active) |
| Cc1ccc2oc(-c3cccc(NC(=O)c4ccc(F)cc4)c3)nc2c1 | 0.17% (inactive) |
| O=C(Cc1ccc([N+](=O)[O-])cc1)NCCC1=CCCCC1 | 0.571% (inactive) |
| COC(=O)c1cc2cc(N)ccc2s1 | 0.191% (inactive) |
| CN(Cc1cccc(C(F)(F)F)c1)C(=O)CC1C(=O)NCCN1Cc1ccccc1 (centres undefined) | -0.0176% (inactive) |
| CCCCNc1nc2c(c(=O)[nH]c(=O)n2C)n1CC(O)COC(C)C (centres undefined) | 0.097% (inactive) |
| COC(=O)C(C)CN1CCN(Cc2ccc3c(c2)OCO3)CC1 (centres undefined) | -1.4% (inactive) |
| C=CCSc1nc2c(c(=O)n1CC1CCCC1)C1(CCCC1)Cc1ccccc1-2 | 0.419% (inactive) |
| COc1cc(OC)c(OC)cc1/C=N/N=C1\NC(=O)C(CC(=O)O)S1 (centres undefined) | 0.825% (inactive) |
| CCOCCn1c(=O)c2c(nc3n2CCCN3c2ccc(Br)cc2)n(C)c1=O | 0.326% (inactive) |
| CCCNc1ncnc2c1nc(Nc1cccc(N(C)C)c1)n2C(C)C | -1% (inactive) |
| COc1cc(/C=C2/NC(=O)N(Cc3ccc(Br)cc3)C2=O)ccc1O | -0.481% (inactive) |
| COc1ccc(/C=C(\C#N)C(=O)Nc2ccc(F)cc2)c(OC)c1 | 6.94% (active) |
| Cc1sc2ncnc(SC3CCCCN(C(=O)c4ccc(F)cc4)C3=O)c2c1C (centres undefined) | 2.61% (inactive) |
| O=C(c1cccc(N2C(=O)c3ccccc3C2=O)c1)N1CCOCC1 | -0.354% (inactive) |
| CCC(CC)C(=O)N1CCN(Cc2nc3sc(C)c(C)c3c(=O)[nH]2)CC1 | 5.71% (active) |
| Cn1c(SCC(=O)NC(Cc2ccccc2)C(=O)O)nnc1-c1ccncc1 (centres undefined) | -0.851% (inactive) |
| CC12CCC(C(=O)Nc3c(Cl)cccc3Cl)(CC1=O)C2(C)C (centres undefined) | -0.214% (inactive) |
| OCCCNC(=S)Nc1ccccc1F | 0.421% (inactive) |
| COc1ccc(CNCc2cccn2-c2sc(C)c(C)c2C(=O)O)cc1 | 0.477% (inactive) |
| CC1(C(=O)Nc2cccc(C(F)(F)F)c2)CC2c3ccccc3C1c1ccccc12 (centres undefined) | 6.33% (active) |
| CCC(C)(C)NC(=O)CN(C(=O)c1csnn1)c1cccc(C)c1C | -1.04% (inactive) |

| SMILES | activation |
| --- | --- |
| COCCNCCOc1ccc(C(C)(C)C)cc1 | 8.42% (active) |
| COC(=O)c1c(NC(=O)/C(C#N)=C/c2cccs2)sc2c1CCCC2 | -2.04% (inactive) |
| CCOC(C(=O)c1ccccc1)c1ccccc1 (centres undefined) | -0.174% (inactive) |
| COC(=O)c1cc(NC(=O)C2C3C=CC(C3)C2C(=O)O)cc(C(=O)OC)c1 (centres undefined) | -0.454% (inactive) |
| Cc1cccc(CN2CCC(n3nccc3NC(=O)C(C)(C)C)CC2)c1 | -0.39% (inactive) |
| O=C(COc1ccc(CO)cc1)Nc1ccc(Cl)c(Cl)c1 | 8.11% (active) |
| O=C(c1ccc(Cl)cc1)N1N=C(c2ccccc2)CC1c1ccc(Cl)cc1 (centres undefined) | 0.747% (inactive) |
| COc1ccc(C(=O)CCNC(C(=O)O)C(C)O)cc1 (centres undefined) | -0.172% (inactive) |
| COc1ccc(-c2cc(N)n(S(=O)(=O)c3ccc([N+](=O)[O-])cc3)n2)c(OC)c1 | -0.106% (inactive) |
| Nc1[nH]c(=O)[nH]c(=O)c1N=Nc1cccc(Br)c1 | -1.15% (inactive) |
| CC(C)(C)C(=O)CSc1nc2c(sc(=S)n2CCc2ccccc2)c(=O)n1Cc1ccco1 | -0.941% (inactive) |
| CC(C)C[C@@H]1NC(=O)[C@@H]2C[C@H](NCc3cn(C)nc3-c3ccccc3)CN2C1=O | 2.5% (inactive) |
| CCOC(=O)c1cccc(NC(=O)/C=C/c2ccc(Cl)cc2)c1 | -0.517% (inactive) |
| Cc1nc2nc(SCc3ccc([N+](=O)[O-])cc3)nn2c(C)c1Cc1c(F)cccc1Cl | 5.69% (active) |
| CCOC(=O)c1cc2cccnc2nc1C | 0.721% (inactive) |
| COc1cc(/C=C2/C(=N)N3N=C(CC(C)C)SC3=NC2=O)ccc1OC(=O)c1ccc(F)cc1 | -0.0343% (inactive) |
| CCOC(=O)C1=C(C)N(c2ccc(C)cc2)C(=O)/C1=C\c1ccc(OC)cc1 | -0.542% (inactive) |
| O=C(CN1C(=O)S/C(=C\c2ccc(Cl)s2)C1=O)Nc1ccccc1F | 7.92% (active) |
| Cc1ccccc1-c1cccc(CN2CCC(=O)N(C)CC2)c1 | 0.112% (inactive) |
| O=C(O)CNC(=O)/C=C\c1ccc(Cl)cc1 | 0.187% (inactive) |
| Cc1ccc(C(C)C)c(OCCCn2ccnc2)c1 | 4.92% (active) |
| CC(C)(C)c1ccc(S(=O)(=O)ON2C(=O)c3ccccc3C2=O)cc1 | 3.8% (inactive) |
| CCOc1ccc(NC(=O)COc2cccc(C)c2C)cc1 | 5.81% (active) |

| SMILES | activation |
| --- | --- |
| O=C(N/N=C/c1ccccc1O)c1cc(-c2ccc(Cl)cc2)n[nH]1 | -0.397% (inactive) |
| C#CCN=Cc1c(O)n(CC)c(=S)n(CC)c1=O | -0.872% (inactive) |
| O=C(C(Cc1ccccc1)N1Cc2ccccc2C1=O)N1CCOCC1 (centres undefined) | -0.15% (inactive) |
| CCOc1ccc(-n2c(C)cn3c4c(=O)n(CC(C)C)c(=O)n(C)c4nc23)cc1 | 0.368% (inactive) |
| Brc1ccc(-c2cc(-c3ccccc3)c3cc(Br)ccc3n2)cc1 | 1.18% (inactive) |
| O=C(CNC(=S)N(Cc1cccs1)C1CCCCC1)NCCC1=CCCCC1 | 2.8% (inactive) |
| CCN(CC)c1nc(Nc2cc(OC)c(OC)c(OC)c2)nc(Nc2nc3ccccc3n2C)n1 | -0.32% (inactive) |
| Cn1ncc2c(Nc3cccc(S(=O)(=O)Nc4cccc(C(F)(F)F)c4)c3)ncnc21 | -0.0154% (inactive) |
| COc1ccc(-c2noc(N3CCC(C(=O)NCCCOC(C)C)CC3)n2)cc1 | 2.42% (inactive) |
| CCc1ccc(CN2CCCC(CO)(Cc3cccc(OC)c3)C2)o1 (centres undefined) | 0.911% (inactive) |
| O=C(Nc1ccc2cn[nH]c2c1)c1ccc(F)cc1F | -2.11% (inactive) |
| CC1CCN(CC(=O)Nc2ccc(Cl)cc2)CC1 | -1.21% (inactive) |
| CN(C)CC(C)(O)c1ccc2c(c1)CN(C(=O)c1cc(-c3ccsc3)n[nH]1)CCO2 (centres undefined) | -0.659% (inactive) |
| O=C1CC(c2nc3ccccc3n2CC(O)COc2ccccc2)CN1c1ccccc1 (centres undefined) | 1.94% (inactive) |
| c1ccc2sc(-c3cnc4ccc(NC5CCOCC5)nn34)cc2c1 | 5.94% (active) |
| NC(=S)N/N=C/c1ccc([N+](=O)[O-])cc1 | -0.328% (inactive) and 5.02% (active) |
| CCN(CC)CCOC(=O)c1ccc(OC)cc1OCCN(CC)CC | 1.9% (inactive) |
| COc1ccc(-n2ccnc2SCC(=O)Nc2ccc(C)cc2)cc1 | 1.88% (inactive) |
| Cc1c(C(=O)Oc2ccccc2)sc2ncn(Cc3ccccc3F)c(=O)c12 | 1.05% (inactive) |
| Cc1ccc(S(=O)(=O)NCc2nc3nc(C)cc(C)n3n2)cc1 | 10.6% (active) |
